Assay outcomes (PubChem)
Smad3 FoxH1 inh = blocks human Smad3 binding to FoxH1 peptide | AID 630 | 0.29% of 88,000 active | TR-FRET Smad3/Dy647-FoxH1 peptide binding, europium anti-His | inhibition, % at 25 µM;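 active means compounds that reduce the energy-transfer binding signal between the protein and its labelled peptide by more than half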
Target sequence (P84022 whole entry, looked up): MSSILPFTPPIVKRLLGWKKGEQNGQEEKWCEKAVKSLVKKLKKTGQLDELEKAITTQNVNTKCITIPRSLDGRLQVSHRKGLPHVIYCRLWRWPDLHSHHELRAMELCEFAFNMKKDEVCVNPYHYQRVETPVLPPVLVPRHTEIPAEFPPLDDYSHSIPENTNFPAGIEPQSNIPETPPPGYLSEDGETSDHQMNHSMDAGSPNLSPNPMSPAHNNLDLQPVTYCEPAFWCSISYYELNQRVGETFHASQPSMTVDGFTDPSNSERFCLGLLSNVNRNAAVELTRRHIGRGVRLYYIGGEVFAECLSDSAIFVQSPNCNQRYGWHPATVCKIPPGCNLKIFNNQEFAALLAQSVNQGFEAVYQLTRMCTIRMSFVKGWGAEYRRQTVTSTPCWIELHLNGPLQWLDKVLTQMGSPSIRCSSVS
Calb biofilm kill = kills Candida albicans biofilms; C. albicans biofilm + clotrimazole, Alamar Blue; inhibition, % at 6 µM; 0.14% of 85,000 active;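 active means inhibition above 20%; inactive means inhibition below 20%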;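 further: preformed 24 hr biofilms exposed to compound for 48 hr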
ERa SRC1 inh = blocks coactivator binding to human estrogen receptor alpha; AID 629; inhibition, % at 25.6 µM; TR-FRET ER-alpha LBD / SRC-1 peptide, estradiol-bound; 1.7% of 86,000 active; in the data active means inhibition above about 50%
MT1-MMP txn act = MT1-MMP promoter transcription activation; HT1080 MT1-MMP promoter luciferase reporter, luminescence, overnight; hits give high values; activation factor at 10 µM; 0.16% of 86,000 active; AID 750;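 active means activation factor of at least 2 for MT1-MMP transcription at 10 µM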
ERb SRC1 inh = ER-beta (human) coactivator binding inhibition; 1.3% of 86,000 active; TR-FRET ER-beta LBD / SRC1-Cy5 peptide binding; receptor agonist-loaded with 1 µM estradiol; Q92731; inhibition, % at 25.6 µM; AID 633;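 active means compounds whose percent inhibition of the receptor-coactivator binding signal exceeds about 50% in the single-dose screen, limit read from the data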
ERa SRC1 pot = enhances coactivator binding to human estrogen receptor alpha. coactivator binding (% of control), % at 25.6 µM. AID 639. TR-FRET ERalpha-LBD/SRC-Cy5 coactivator binding, 2 h; 100 = basal binding, no effect. P03372. 1.3% of 86,000 active; in the data active means activity above about 200%;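 further: binding measured in presence of low estradiol as agonist stimulus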
Each line names hits and unclear results; the compound was inactive in the other large screens; [ ] = dose if it differs, or a comment. Rows were chosen to be rich in hits. Some 3.8% of all compounds tested hit in one or more screens of this group.

CCOC(=O)c1c(N)sn(-c2ccccc2)c1=S	ERa SRC1 pot 590[fluorescence artefact?]
CCc1c(C)sc(NC(=O)CC#N)c1C#N	ERa SRC1 inh 77[fluorescence artefact?], ERb SRC1 inh 64[fluorescence artefact?]
COc1ccccc1NC(=O)c1cccc(NC(=O)c2ccco2)c1	none
CCn1c(SCC(=O)Nc2ccc3c(c2)OCO3)nc2ccccc21	none
COc1ccc(N/C(N)=N/c2nc(CSc3ccc(C)cc3)cc(=O)[nH]2)cc1	none
N=c1c(C(=O)NCc2ccco2)cc2c(=O)n3ccccc3nc2n1CCc1ccccc1	ERa SRC1 inh 81[fluorescence artefact?], ERb SRC1 inh 50
CCOc1ccc2[nH]c(=O)c(=O)[nH]c2c1	ERa SRC1 inh 52[fluorescence artefact?], ERb SRC1 inh 54
N=C(N)S[C@@H]1c2ccccc2-c2cc([N+](=O)[O-])ccc21	Smad3 FoxH1 inh 69 (no result: Calb biofilm kill, ERa SRC1 inh, MT1-MMP txn act, ERb SRC1 inh, ERa SRC1 pot)
Cc1ccc(C(c2sc3nc(C)nn3c2O)N2CCN(CCO)CC2)cc1 (configuration not stated)	none (no result: Smad3 FoxH1 inh, Calb biofilm kill, ERa SRC1 inh, ERb SRC1 inh, ERa SRC1 pot)
COc1ccc(/C(C)=N/NC(=O)c2nc(C)cc(C)n2)cc1	none (no result: MT1-MMP txn act)
O=C(c1cccs1)c1coc2ccc(O)cc12	none
O=C(CSc1nc2c(c(C(F)(F)F)n1)CCc1ccccc1-2)NCc1ccccc1	none
CCn1cc(C(=O)O)c(=O)c2cc(F)c(N3CCNCC3)nc21	Calb biofilm kill 22
Cc1cccc2c1Oc1ccccc1[C@H]2NC(=O)c1ccc([N+](=O)[O-])cc1	none (no result: Calb biofilm kill, ERa SRC1 inh, MT1-MMP txn act, ERb SRC1 inh, ERa SRC1 pot)
O=C(c1ccccc1F)N1CCN(S(=O)(=O)c2ccc(S(=O)(=O)N3CCCCC3)cc2)CC1	ERa SRC1 inh 66[fluorescence artefact?]
O=C(O)CN(CCN(CC(=O)O)CC(=O)O)CC(=O)O.[Mn+2]	none (no result: Calb biofilm kill, ERa SRC1 inh, MT1-MMP txn act, ERb SRC1 inh, ERa SRC1 pot)
Cc1ccc2cc(CCNS(=O)(=O)c3ccc(F)cc3)c(=O)[nH]c2c1	ERa SRC1 pot 216
O=C(Nc1ccccc1N1CCOCC1)c1ccc2c(c1)C(=O)N(Cc1ccncc1)C2=O	ERa SRC1 inh 63[fluorescence artefact?]
CCn1cc(C(=O)Nc2ccc(-n3cnnn3)c(OC)c2)c(=O)c2ccc(C)nc21	ERa SRC1 pot 337[fluorescence artefact?]
CSc1ccccc1NC(=O)CSc1nnnn1-c1ccccc1SC	none
CCCCn1c(SCC(=O)Nc2cc(NC(=O)c3ccco3)ccc2C)nc2ccccc2c1=O	ERa SRC1 inh 75[fluorescence artefact?], ERb SRC1 inh 58[fluorescence artefact?]
COC(=O)[C@@]1(Cc2ccccc2)[C@H]2c3cc(C(=O)N4CCCC4)n(Cc4ccccc4)c3C[C@H]2CN1C(=O)c1ccccc1	none (no result: Smad3 FoxH1 inh, Calb biofilm kill, ERa SRC1 inh, ERb SRC1 inh, ERa SRC1 pot)
COC(=O)c1cn(NC(=O)c2cc(OC)cc(OC)c2)c(=O)c2ccccc12	none
CCCS(=O)(=O)NCCc1cc2ccc(C)cc2[nH]c1=O	none
CCCn1nc(C(=O)OCC(=O)c2ccc3c(c2)NC(=O)CO3)c2ccccc2c1=O	ERa SRC1 inh 73
CN(C)CCNCCN	none (no result: Calb biofilm kill, ERa SRC1 inh, MT1-MMP txn act, ERb SRC1 inh, ERa SRC1 pot)
CCC(C)(C)n1nnnc1C(c1cc2cc(C)cc(C)c2[nH]c1=O)N1CCCC1 (configuration not stated)	none (no result: Smad3 FoxH1 inh, Calb biofilm kill, ERa SRC1 inh, ERb SRC1 inh, ERa SRC1 pot)
COc1ccccc1NC(=O)c1ccccc1NC(=O)c1cc(Cl)ccc1NC(=O)c1ccco1	ERa SRC1 inh 74
CC(C)(C)CC(C)(C)NC(=O)CSCC(=O)Nc1ccc2ccccc2c1	none
Cn1c(COc2ccc3ccccc3c2)nnc1SCC(=O)OC1CCCCC1	none
N=C1N(/N=C/c2ccccc2)C(=Nc2ccccc2)C(=S)N1c1ccccc1	MT1-MMP txn act 2
Cc1cc(OCC(=O)Nc2cc(-c3nn4c(C)nnc4s3)ccc2C)ccc1Cl	ERa SRC1 pot 621[fluorescence artefact?]
O=C(O)[C@H](/C=C/c1ccccc1)c1ccccc1	none (no result: Calb biofilm kill, ERa SRC1 inh, MT1-MMP txn act, ERb SRC1 inh, ERa SRC1 pot)
O=S(=O)(Nc1ccc(-c2nc3cccnc3s2)cc1)c1cccs1	none
O=C(c1noc2c1CCCC2)N1CCN(C(c2ccccc2)c2ccccc2)CC1	ERa SRC1 pot 240
COc1ccc(-c2c(C#N)c(C)nc3c2C(=O)c2ccccc2-3)cc1	ERa SRC1 pot 373
CCn1c(CNc2nc3ccccc3n2C(C)C)nc2ccccc21	none
CCOC(=O)c1sc(NC(=O)c2c(C)nn(Cc3ccccc3)c2C)cc1C	ERa SRC1 pot 202
CCC(=O)c1coc2ccc(O)cc12	ERa SRC1 inh 67[fluorescence artefact?], ERb SRC1 inh 78[fluorescence artefact?]
Cn1c(=O)c2c(ncn2Cc2ccccc2)n(C)c1=O	none
Nc1c(S(=O)(=O)c2cccs2)c2nc3ccccc3nc2n1Cc1ccccc1	ERa SRC1 pot 206
COc1ccc(C2=NN(C(=O)CSc3cn(C)c4ccccc34)C(c3ccc(OC)cc3)C2)cc1 (configuration not stated)	ERa SRC1 pot 639[fluorescence artefact?] (no result: MT1-MMP txn act)
Cc1ccc(NC(=O)c2c(O)c3ccccc3n(C)c2=O)nc1	none
